Screening data from PubChem BioAssay.
An excerpt weighted towards active compounds, which were near 15% of everything screened.
SARS PLP yeast = inhibitors of SARS-CoV papain-like protease in yeast; S. cerevisiae expressing SARS-CoV PLpro, growth rescue; Potency, µM (top dose mostly 32.9 µM), for inactives: at the top dose activity, positive = growth rescue, hits mostly activators; 0.19% of 330,000 active; calls by dose curve; also: potency is read from the fitted curve at half-maximal effect; 0% is about no effect; nearly all actives have a fitted effect of over 55% in size
Sm TGR block = blocks Schistosoma mansoni thioredoxin glutathione reductase | Q962Y6 | purified TGR, DTNB reduction, TNB absorbance 405 nm | Potency, µM (titrated, usually from 114 µM), without a hit: at the highest dose activity change, negative = inhibition, most hits filed as inhibitors | 3% of 360,000 active; also: potency is read from the fitted curve at half-maximal effect; % is scaled to controls: 0 for no effect and ±100 for the full control effect; nearly all actives have a fitted effect of over 60% in size
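TGR 20 nM + NADPH 100 uM (dispensed conc.), cpd preinc 15 min RT; start with NADPH (500 uM addition) then DTNB (15 mM addition). Kinetic TNB absorbance, 405 nm filter. Four-parameter Hill fit across titration.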
HCMV inh = human cytomegalovirus inhibition; HFF cells, HCMV-luciferase reporter, 72 h; stronger effect = lower value; activity change, negative = inhibition, % at 57.5 µM; 4.5% of 410,000 active; AID 1259415; in the data active = activity change below about -60%; inconclusive = no clear call, values can overlap the other calls; inactive = above about -39%; also: % is scaled to controls: 0 for no effect and ±100 for the full control effect
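Human foreskin fibroblasts infected with luciferase-reporter HCMV at MOI 1 PFU/cell, compounds at two doses. Luciferase measured 72 h post infection; normalized to buffer-only basal and Salinomycin (10uM) controls.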
Pf growth 96h = P. falciparum growth inhibition at 96 hour, primary screen for plastid delayed-death inhibitors; P. falciparum luciferase reporter growth, 96 h; AID 504834; 6.9% of 320,000 active; Potency, µM (top dose mostly 28.7 µM), for the others: at the top dose activity change, negative = inhibition, most hits filed as inhibitors; also: potency is read from the fitted curve at half-maximal effect; % is scaled to controls: 0 for no effect and ±100 for the full control effect
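Plates of compound plus infected erythrocytes (2% hematocrit, 0.05% parasitemia final) incubate 96 hours, 37 C, 5% CO2. Detection reagent added; reduced luminescence from the parasites' luciferase reporter flags inhibition.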
HCV inhibitor = inhibitors of hepatitis C virus infection; Huh7.5.1 HCVcc-Cre infection, luciferase reporter, 44 h; Potency, µM (titrated, usually from 41.8 µM), for inactives: at the top dose activity change, negative = inhibition, usual class: inhibitors; 3.4% of 340,000 active; also: potency is read from the fitted curve at half-maximal effect; % is scaled to controls: 0 for no effect and ±100 for the full control effect
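A cell-based infection assay in which seeded cells (1,000 per well) receive test compound after 4 h, are inoculated with HCVcc-Cre at approximately 0.5 moi, and are incubated 44 h before luminescence detection.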
Pf growth 48h = P. falciparum growth inhibition at 48 hours (one generation); P. falciparum luciferase growth in erythrocytes, 48 h; Potency, µM (highest dose often 28.7 µM), without a hit: at the top dose activity change, negative = inhibition, most hits filed as inhibitors; 5.9% of 310,000 active; also: potency is read from the fitted curve at half-maximal effect; % is scaled to controls: 0 for no effect and ±100 for the full control effect
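Compounds are pin-transferred into medium, infected erythrocytes (2% hematocrit, 0.1% parasitemia final) are added, and plates sit one parasite generation at 37 C in 5% CO2. Detection reagent is then added and luminescence measured.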
The depositor's hits bear a star. Unless noted, calls follow the shape of the dose curve; as a rule, active = well fitted curve in the direction sought with a large enough effect; inconclusive = small, poorly fitted or top-dose-only effect, or another doubt; inactive = no such curve, though single readings can be large; an effect the other way counts as inactive or inconclusive.

For CCOC(=O)N1CCC(NC(=O)c2cc3c(-c4ccc(OC)c(OC)c4)nn(C)c3s2)CC1 the results were SARS PLP yeast -8%, Sm TGR block -7%, HCMV inh 8, Pf growth 96h 9.3µM*, HCV inhibitor inconclusive and Pf growth 48h inconclusive.
CCC(OC(=O)CC1Sc2ccccc2NC1=O)C(=O)NCC1CCCO1 (stereo unspecified) was read as SARS PLP yeast 0%, Sm TGR block 25µM*, HCMV inh 30, Pf growth 96h 104%, HCV inhibitor 6% and Pf growth 48h -11%.
For COC(=O)c1c(NC(=O)Cc2ccccc2)sc(C)c1C the results were SARS PLP yeast -9%, Sm TGR block -33%, HCMV inh -12, Pf growth 96h 4% and HCV inhibitor inconclusive.
`Cc1cccc(-c2nc3c4c(-c5ccccc5)c(-c5ccccc5)oc4ncn3n2)c1` gave Sm TGR block 5% and HCMV inh 5.
`Cc1ccc(SCC(=O)Nc2ccc3oc(-c4cccc(Cl)c4)nc3c2)cc1` gave Sm TGR block inconclusive and HCMV inh 8.
Screening CC(C)CCN(Cc1ccco1)S(=O)(=O)c1ccc(-c2ccc(=O)[nH]n2)s1 returned SARS PLP yeast -7%, Sm TGR block -24%, HCMV inh 0, Pf growth 96h 11%, HCV inhibitor inconclusive and Pf growth 48h -6%.
Screening CCOC(=O)c1ccc(NC(=O)CCc2nc(-c3ccc(Cl)cc3)no2)cc1 returned SARS PLP yeast -2%, Sm TGR block 0%, HCMV inh -34, Pf growth 96h inconclusive, HCV inhibitor inconclusive and Pf growth 48h inconclusive.
Screening COC(=O)c1ccccc1-n1c(CCC(=O)O)ccc1-c1ccccc1 returned SARS PLP yeast -3%, Sm TGR block 45µM*, HCMV inh 6, Pf growth 96h inconclusive, HCV inhibitor 0% and Pf growth 48h 0%.
Screening O=C(/C=C/c1cccnc1)c1ccccc1O returned SARS PLP yeast -1%, Sm TGR block 20µM*, HCMV inh -22, Pf growth 96h -6%, HCV inhibitor -16% and Pf growth 48h -2%.
For CCN(CC)S(=O)(=O)c1cccc(NC(=O)c2ccccc2Br)c1 the results were SARS PLP yeast -3%, Sm TGR block -2%, HCMV inh -13, Pf growth 96h inconclusive, HCV inhibitor inconclusive and Pf growth 48h 10µM*.
`CCOC(=O)c1cnc(SCc2ccc(Cl)c(Cl)c2)nc1N1CC1` gave HCMV inh 23 and HCV inhibitor 11µM*.
For COc1cccc(NC(=O)CSCc2cc(=O)c3ccc(C)c(C)c3[nH]2)c1 the results were Sm TGR block -3% and HCMV inh 10.
`NC(=O)c1ccc(NC(=O)COC(=O)c2c3c(nc4ccccc24)/C(=C\c2cccs2)CCC3)cc1` gave SARS PLP yeast -22%, Sm TGR block -7%, HCMV inh -4, Pf growth 96h -73%, HCV inhibitor inconclusive and Pf growth 48h inconclusive.
`COc1ccc(S(=O)(=O)NCc2cc(-c3ccccc3Cl)no2)cc1` gave SARS PLP yeast -3%, Sm TGR block -14%, HCMV inh -38, Pf growth 96h -13%, HCV inhibitor 5% and Pf growth 48h 10µM*.
For Cc1nc(NS(=O)(=O)c2ccccc2)sc1NC(=O)Nc1ccc(Cl)cc1 the results were SARS PLP yeast -1%, Sm TGR block 5.6µM*, HCMV inh -32, Pf growth 96h 0%, HCV inhibitor 8% and Pf growth 48h inconclusive.
Screening NS(=O)(=O)c1ccc(N/N=C/c2ccncc2)cc1 returned SARS PLP yeast -1%, Sm TGR block 2%, HCMV inh -36, Pf growth 96h inconclusive, HCV inhibitor 5% and Pf growth 48h 6.6µM*.
